According to PubChem BioAssay (NCI):
The panel holds about 83,000 compounds, 20% with a hit somewhere; the sample as a whole holds those more often.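 Activity criterion: percent growth below 10, measured after cells in 96-well plates were exposed to a single compound concentration for 48 hours.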 Values without a mark were called inactive. Active and inactive are the calls of the source.

Key:
Experiment in all cases: NCI-60 one-dose screen, 48 h (100 = growth as untreated, 0 = no growth, -100 = all killed)
Conditions in all cases: 10 µM unless noted
[1] = system: SK-MEL-2 melanoma
[2] = system: SN12C renal
[3] = system: UO-31 renal
[4] = system: TK-10 renal
[5] = system: ACHN renal
[6] = system: CAKI-1 renal
[7] = system: A498 renal
[8] = system: MOLT-4 leukemia
[9] = system: CCRF-CEM leukemia
[10] = system: EKVX NSCLC

For `O=C(CS)OCC(COC(=O)CS)(COC(=O)CS)COC(=O)CS`, the growth [1] was 40.6%, the growth [2] was 90.2% and the growth [3] was 93.5%. For the same compound, the growth [4] was 113%, the growth [5] was 93.9% and the growth [6] was 96.5%. The growth [7] was 104% and the growth [8] was 3.08% (active).
`CC(=O)c1ccc(-n2c(-c3cc(-c4ccsc4)n[nH]3)n[nH]c2=S)cc1` gave a growth [1] of 86.9%, a growth [2] of 98.3% and a growth [3] of 89.5%. For the same compound, the growth [4] was 98%, the growth [5] was 88.4% and the growth [6] was 92.7%. The growth [7] was 111% and the growth [8] was 87.6%.
Work on `C=CCn1c(SCC(=O)Nc2ccc(C(=O)/C=C/c3ccc(Cl)cc3)cc2)nnc1-c1ccc(Cl)cc1` yielded a growth [1] of 100%, a growth [2] of 78.8% and a growth [3] of 61.7%. For the same compound, the growth [4] was 90.8%, the growth [5] was 101% and the growth [7] was 83.8%. For the same compound, the growth [9] was 96.5% and the growth [8] was 68.4%.
`C=CC[C@]1(O)CC[C@H]2[C@@H]3CCc4cc(O)ccc4[C@H]3CC[C@@]21C` gave a growth [1] of 90.6%, a growth [2] of 96.1% and a growth [3] of 85.7%. For the same compound, the growth [4] was 107%, the growth [5] was 94.5% and the growth [6] was 103%. It also gave a growth [7] of 97.2% and a growth [8] of 62%.
With `COc1ccc(C(=O)C(C#N)c2cc(OC)c(OC)c(OC)c2)cc1` (stereo not drawn) the growth [1] was 99.7%, the growth [2] was 109% and the growth [3] was 96.5%. For the same compound, the growth [4] was 94%, the growth [5] was 104% and the growth [6] was 129%. It also gave a growth [8] of 88%.
For `CC(C)CC(NC(=O)C(CCCN=C(N)N)NC(=O)OCc1ccccc1)C(=O)NC(CNC(=O)/C=C/c1ccccc1)C(C)C` (stereo not drawn), the growth [1] was 113%, the growth [2] was 99.6% and the growth [3] was 93%. The growth [4] was 107%, the growth [5] was 91.9% and the growth [6] was 90%. For the same compound, the growth [8] was 97.5%.
`CNCc1cccc2c1OCCOCCOCCC(C)S(=O)(=O)c1ccc(cc1)-c1cnc(N)c(n1)C(=O)N2` (stereo not drawn) was tested, and the growth [10] was 52.3%, the growth [2] was 45.9% and the growth [3] was 44.4%. The growth [4] was 66.8%, the growth [5] was 18.9% and the growth [6] was 18.6%. The growth [7] was 6.01% (active) and the growth [9] was 2.12% (active).
In the case of `COc1c(B(O)O)cccc1-c1nc2c(F)cc3n[nH]c(C)c3c2c2c1CCCC2`, the growth [10] is reported as 34.8%, the growth [2] is reported as 19.3% and the growth [3] is reported as -2.78% (active). For the same compound, the growth [4] was -2.49% (active), the growth [5] was 8.08% (active) and the growth [6] was 0.215% (active). For the same compound, the growth [7] was -53.6% (active), the growth [9] was 17.7% and the growth [8] was 28.7%.
With `CC1CN(CCCOC(=O)Nc2ccc(Cl)cc2)CCN1C(C)(C)C` (stereo not drawn) the growth [1] was 112%, the growth [2] was 113% and the growth [4] was 99.8%. For the same compound, the growth [5] was 133%, the growth [6] was 89.8% and the growth [7] was 95.2%. For the same compound, the growth [9] was 90.3% and the growth [8] was 103%.
In the case of `CC(=O)Nc1ccc(Cl)cc1Cl`, the growth [10] is reported as 89.9%, the growth [2] is reported as 101% and the growth [3] is reported as 76.2%. The growth [4] was 112%, the growth [5] was 106% and the growth [6] was 73.4%. The growth [7] was 116%, the growth [9] was 145% and the growth [8] was 71.3%.
For `ClCc1cccc(CSc2ncnc3c2ncn3Cc2cccc(CCl)c2)c1`, the growth [10] was 92.9%, the growth [2] was 2.77% (active) and the growth [3] was 40.6%. For the same compound, the growth [4] was 48.4%, the growth [5] was 70.1% and the growth [6] was 96.4%. For the same compound, the growth [7] was 76.2%, the growth [9] was 3.41% (active) and the growth [8] was 5.6% (active).
Compound `Clc1ccc2c(c1)-c1ccccc1C1=NCCN12` has a growth [10] of 51.5%, a growth [2] of 29.1% and a growth [3] of 10.8%. The growth [4] was 20.1%, the growth [5] was 14.1% and the growth [6] was 29.4%. For the same compound, the growth [7] was 10.3%, the growth [9] was 28.4% and the growth [8] was 17.1%.
`COc1ccc(-c2nc(-c3cc(OC)cc(OC)c3)[nH]c2-c2ccc(OC)cc2)cc1` was tested, and the growth [1] was 29.4%, the growth [3] was 36.1% and the growth [4] was 62.2%. The growth [5] was 41.3%, the growth [6] was 44.5% and the growth [7] was 66%. For the same compound, the growth [9] was 11.1% and the growth [8] was 14.2%.
Compound `CS(=O)(=O)Nc1cc(-c2cc3ncc(C#N)c(Nc4ccc(Oc5ccccc5)c(Cl)c4)c3s2)cnc1Cl` has a growth [10] of 58.1%, a growth [2] of 45.7% and a growth [3] of 22.6%. It also gave a growth [4] of 45.4%, a growth [5] of 39.2% and a growth [6] of 19.4%. The growth [7] was -15.2% (active), the growth [9] was 38.3% and the growth [8] was 36.9%.
For `O=c1cc(-c2ccc3c(c2)OCCO3)oc2cc(Cl)ccc12`, the growth [10] was 28.1%, the growth [2] was 26% and the growth [3] was -72.2% (active). The growth [4] was -78.2% (active), the growth [5] was -70.1% (active) and the growth [6] was 4.01% (active). The growth [7] was 8.97% (active), the growth [9] was 97% and the growth [8] was 101%.
For `Nc1c(C(=O)Nc2cccc(Cl)c2)sc2ncc(Br)cc12`, the growth [1] was 89.6%, the growth [2] was 82% and the growth [4] was 57.9%. For the same compound, the growth [5] was 11.4%, the growth [6] was 90.6% and the growth [8] was 87.4%.
With `O=C(Nc1ccc(Br)cc1)Nc1ccccc1Cl` the growth [10] was 70.9%, the growth [2] was 84.7% and the growth [3] was 58.9%. For the same compound, the growth [4] was 125%, the growth [5] was 84.4% and the growth [6] was 55.2%. It also gave a growth [7] of 86.9% and a growth [9] of 94.8%.
`CCCCN(CCCC)CCC(=O)c1ccc(OC)c2ccccc12` showed a growth [10] of 92.8%, a growth [2] of 94.9% and a growth [3] of 57.9%. For the same compound, the growth [4] was 97.8%, the growth [5] was 92.3% and the growth [6] was 52.1%. It also gave a growth [7] of 107%, a growth [9] of 35.7% and a growth [8] of 28.6%.
`FC(F)(F)C1=NNC(c2ccc3ccccc3c2)=NN1` showed a growth [1] of 111%, a growth [4] of 129% and a growth [5] of 90.1%. The growth [6] was 102%, the growth [7] was 90.5% and the growth [9] was 92.4%. It also gave a growth [8] of 107%.
`O=C(c1ccccc1)N(CCCCl)C(=O)N(CCCCl)C(=O)c1ccccc1` showed a growth [10] of 81%, a growth [2] of 94.6% and a growth [3] of 73.4%. It also gave a growth [4] of 96.8%, a growth [5] of 90.9% and a growth [6] of 74.9%. The growth [7] was 79.5%, the growth [9] was 99.7% and the growth [8] was 84.4%.
`Cc1cccc(C(=O)O)n1` gave a growth [10] of 93.9%, a growth [2] of 102% and a growth [3] of 72.3%. It also gave a growth [4] of 109%, a growth [5] of 102% and a growth [6] of 69.8%. For the same compound, the growth [7] was 116%, the growth [9] was 146% and the growth [8] was 94.2%.
In the case of `N#Cc1nc(-c2ccc(Cl)cc2)cc(-c2ccc(Nc3nc(N4CCCCC4)nc(N4CCCCC4)n3)cc2)c1N`, the growth [10] is reported as 91.8%, the growth [2] is reported as 104% and the growth [3] is reported as 80%. It also gave a growth [4] of 120%, a growth [5] of 96.8% and a growth [6] of 83.8%. For the same compound, the growth [7] was 110%, the growth [9] was 107% and the growth [8] was 99.2%.
For `O=C(Nc1ccccc1)C(CCCCN1C(=O)c2ccccc2C1=O)N1C(=O)c2ccccc2C1=O` (stereo not drawn), the growth [10] was 105%, the growth [2] was 102% and the growth [3] was 84.3%. The growth [4] was 105%, the growth [5] was 103% and the growth [6] was 105%. The growth [7] was 99.1%, the growth [9] was 100% and the growth [8] was 96.5%.
Compound `COc1ccc2c(c1)CCCC21C(=O)Nc2c(Cl)cccc21` (stereo not drawn) has a growth [10] of 91%, a growth [2] of 82.6% and a growth [3] of 82.8%. For the same compound, the growth [4] was 95.4%, the growth [5] was 85.1% and the growth [6] was 54.9%. It also gave a growth [7] of 79.6%, a growth [9] of 60.9% and a growth [8] of 52.1%.
`CC(=O)c1ccc(Nc2nc(Cl)nc(Oc3c(Cl)cccc3Cl)n2)cc1` was tested, and the growth [10] was 77.2%, the growth [2] was 93.1% and the growth [3] was 77.8%. The growth [4] was 115%, the growth [5] was 98.3% and the growth [6] was 85.5%. For the same compound, the growth [7] was 69.3% and the growth [9] was 91%.
With `C/C(=N\OC(=O)Nc1cccc(Cl)c1)c1ccccc1` the growth [1] was 106%, the growth [2] was 95% and the growth [4] was 109%. It also gave a growth [5] of 101%, a growth [6] of 106% and a growth [7] of 42.8%. For the same compound, the growth [9] was 89.1% and the growth [8] was 89.9%.
`COc1ccc2[nH]c(C(=O)OCc3ccc4c(Br)cc(Br)c(O)c4n3)cc2c1` was tested, and the growth [10] was -70.9% (active), the growth [2] was -71.2% (active) and the growth [3] was -100% (active). For the same compound, the growth [4] was -95.6% (active), the growth [5] was -98.3% (active) and the growth [6] was -98.7% (active). For the same compound, the growth [7] was -17.1% (active), the growth [9] was 3.76% (active) and the growth [8] was -8.86% (active).
Compound `O=C1OCC2=C1C(c1cccc(Br)c1)c1cc3c(cc1N2CCO)OCCO3` (stereo not drawn) has a growth [10] of 44.1%, a growth [2] of 26.7% and a growth [3] of 18.1%. The growth [4] was 62.7%, the growth [5] was 33.8% and the growth [6] was 15%. The growth [7] was -11% (active), the growth [9] was 9.31% (active) and the growth [8] was 20.5%.
